Results on six compounds are retold here after PubChem BioAssay.

Several values for one entry are separate records, joined by “and”; a condition that tells them apart may be missing. Identical values can stand only once. Results filed as inconclusive are left out. More than one record can exist for a structure, and the calls need not agree. This is one part of the list. Activity calls are given as the source filed them.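 How the source made its calls, unless noted: active means response below a set limit, under 55% cells CD8-positive and vesicle-bound, and CD8 cells' 90th-percentile brightness under 279; inactive means the rest.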

Test [1] is described as follows: interference with biotin-avidin bead interaction – biochemical, flow cytometry, bead-based, counter-screen for RGS protein interaction modulators (AID 1783;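 active means inhibition above 50%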;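 further: median green fluorescence of gated singlet beads compared with DMSO control wells; 0% = DMSO wells and 100% = complete loss of bead fluorescence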). The settings on record: streptavidin beads, fluorescein-biotin binding; at 10 µM, stronger effect = higher value. For orientation: Flow cytometry measures light scatter and fluorescence of single cells or particles in a stream.

The target of test [2] is Guanine nucleotide-binding protein G(o) subunit alpha (Homo sapiens) (UniProt P09471). The test can be described thus: retest of RGS8-Galphao interaction hits – biochemical, multiplexed bead flow cytometry, single concentration, confirmation (AID 1836; in the data active means binding response below about 72% or above about 130%; inactive means in between;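 further: Galphao activated as GDP AlF4 complex before binding bead RGS8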). The settings on record: bead-based flow cytometry RGS8-Galphao binding, fluorescence; at 10 µM; actives lie on both sides.
Sequence of Guanine nucleotide-binding protein G(o) subunit alpha (Homo sapiens) (P09471 whole entry, looked up): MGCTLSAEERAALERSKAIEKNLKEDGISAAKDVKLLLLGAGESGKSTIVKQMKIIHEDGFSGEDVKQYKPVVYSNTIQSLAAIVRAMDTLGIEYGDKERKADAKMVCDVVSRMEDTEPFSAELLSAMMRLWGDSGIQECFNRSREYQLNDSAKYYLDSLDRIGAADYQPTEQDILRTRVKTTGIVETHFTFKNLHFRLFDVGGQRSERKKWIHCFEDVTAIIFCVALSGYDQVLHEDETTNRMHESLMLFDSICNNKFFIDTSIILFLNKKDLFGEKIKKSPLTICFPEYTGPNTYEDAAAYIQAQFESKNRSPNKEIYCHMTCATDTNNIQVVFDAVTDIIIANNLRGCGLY

The target is the same in test [3]. Kind of test: retest of RGS7-Galphao interaction hits – biochemical, multiplexed bead flow cytometry, single concentration, confirmation (AID 1837; in the data active means response below about 75% or above about 130%; inactive means in between;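 further: fluorescent Galphao activated with GDP and aluminum fluoride binding bead-coupled RGS7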). The settings on record: bead-based flow cytometry RGS7-Galphao binding; at 10 µM; actives lie on both sides.
Test [4] has as its target Regulator of G-protein signaling 16 (Homo sapiens) + Guanine nucleotide-binding protein G(o) subunit alpha (Homo sapiens) (UniProt O15492+P09471). The test can be described thus: RGS16 and Galphao interaction regulators – biochemical, single concentration, multiplexed bead flow cytometry, confirmation (AID 1838; in the data active means response below about 74% or above about 130%; inactive means in between;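 further: Galphao activated as the GDP aluminium fluoride complex binding bead-coupled RGS16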). The settings on record: bead-based flow cytometry, at 10 µM, actives lie on both sides.

The target in test [5] is Guanine nucleotide-binding protein G(o) subunit alpha (Homo sapiens) (UniProt P09471). The test can be described thus: RGS4 and Galphao interaction regulators – biochemical, single concentration, multiplexed bead flow cytometry, confirmation (AID 1840; in the data active means binding response below about 74% or above about 130%; inactive means in between). The settings on record: at 10 µM, actives lie on both sides.
Test [6] addresses Guanine nucleotide-binding protein G(o) subunit alpha (Homo sapiens) + Regulator of G-protein signaling 19 (Homo sapiens) (UniProt P09471+P49795). The test can be described thus: RGS19 interaction with Gαo, hit retest – biochemical, single point, multiplexed bead flow cytometry, confirmation (AID 1841; in the data active means response below about 50% or above about 160%; inactive means in between;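 further: 100% = no compound control and 0% = blank background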). The settings on record: bead-based flow cytometry RGS19-Galphao binding; at 10 µM; actives lie on both sides.

Test [7] is described as follows: rapamycin-like changes in RPL19A-GFP expression – cell-based, S. cerevisiae, multiplex flow cytometry, primary screen (AID 1862; in the data active means percent of DMSO control GFP below about 86%;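 further: lower values mimic rapamycin by blocking the RPL19A rise seen in DMSO cells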). The settings on record: S. cerevisiae RPL19A-GFP strain, flow cytometry fluorescence, 3 h; at 10 µM; stronger effect = lower value.
Test [8] is described as follows: TOR pathway GLN3 branch reporter MEP2-GFP changes – S. cerevisiae, multiplex flow cytometry, primary screen (AID 1867;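 active means GFP response, as percent of the DMSO control, above the screen-wide mean plus 3 SD, about 139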;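 further: median GFP channel fluorescence of barcode-gated MEP2-GFP cells measured by flow cytometry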). The settings on record: S. cerevisiae MEP2-GFP strain, 3 h, at 10 µM, stronger effect = higher value, 100% means same as DMSO wells.
The nature of test [9]: TOR pathway RTG branch CIT2 reporter changes – S. cerevisiae, GFP fusion, multiplex flow cytometry, primary screen (AID 1870;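 active means percent response above a set limit, the screen-wide mean plus 3 SD, cut at about 130% in these data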;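 further: barcoded CIT2-GFP strain pooled with four other GFP strains with rapamycin as positive control; median GFP fluorescence per well over plate mean of DMSO wells so 100% = DMSO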). The settings on record: S. cerevisiae CIT2-GFP expression, 3 h, at 10 µM, stronger effect = higher value.
Test [10] can be described thus: TOR pathway LAP4-GFP level changes – S. cerevisiae, multiplex flow cytometry, primary screen (AID 1873;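 active means GFP signal, as percent of the solvent control, above the screen mean plus 3 SD, about 149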). The settings on record: S. cerevisiae LAP4-GFP expression, 3 h, at 10 µM, stronger effect = higher value.
Test [11] is described as follows: yeast AGP1-GFP level changes, GLN3 branch – cell-based, multiplex flow cytometry, S. cerevisiae, primary screen (AID 1887;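 active means GFP signal above the screen-wide mean plus 3 SD, that is over about 124.5% of the solvent control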;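 further: AGP1-GFP fusion strain of S. cerevisiae within a five-strain barcoded multiplex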). The settings on record: 3 h, at 10 µM, stronger effect = higher value.
Test [12] in a line: hit retest on RPL19A-GFP reporter strain – cell-based, S. cerevisiae, flow cytometry, cherry picks, mother/daughter gates, confirmation (AID 2270;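 active means GFP response below 50% of the DMSO control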). The settings on record: 3 h, at 10 µM, stronger effect = lower value, 100 = same GFP as DMSO wells.
The nature of test [13]: yeast TOR pathway reporter LAP4-GFP change – cell-based, cherry picks, flow cytometry, mother/daughter gates, confirmation (AID 2271;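 active means GFP response above 150% of the DMSO control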;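 further: ratio of sample to DMSO plate mean so 100% equals DMSO level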). The settings on record: S. cerevisiae LAP4-GFP strain, 3 h, at 10 µM, stronger effect = higher value, 100 means same as DMSO control.
Test [14] is described as follows: TOR pathway reporter MEP2-GFP, retest of hits – S. cerevisiae, flow cytometry GFP, cherry picks, confirmation (AID 2272;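 active means GFP response above 150% of the DMSO control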;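 further: ratio of well signal to plate DMSO mean so 100% equals DMSO level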). The settings on record: S. cerevisiae MEP2-GFP strain, 3 h, at 10 µM, stronger effect = higher value.
The nature of test [15]: TOR pathway CIT2 reporter hit retest – S. cerevisiae, GFP fusion, cherry picks, mother/daughter gates, confirmation (AID 2274;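 active means GFP response above 150% of the DMSO level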). The settings on record: S. cerevisiae CIT2-GFP strain, flow cytometry, 3 h, at 10 µM, stronger effect = higher value.
Test [16] is described as follows: reduced mouse 2C T cell binding to pMHC/ICAM-1 vesicles – MLPCN validation set, flow cytometry, LFA-1/ICAM-1 modulator project, pilot screen (AID 2523).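 On vesicle binding response: mean PE anti-B7-1 fluorescence of CD8+ cells relative to row control; 100% = QL9-loaded vesicles with DMSO vehicle in the same plate row.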 The settings on record: 2C mouse CD8+ T cells, at 7 µM, stronger effect = lower value; double positive events: measured here: CD8+/vesicle+ event percentage.
Test [17] addresses Regulator of G-protein signaling 16 (Homo sapiens) (UniProt O15492). Kind of test: small molecules altering RGS protein interactions with GNAO1 – biochemical, multiplexed beads, flow cytometry, RGS4/7/8/16/19, primary screen (AID 1504).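 Further: fluorescently labeled Galpha-o bound to GDP with aluminium fluoride binding biotinylated RGS beads.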 The settings on record: multiplexed bead flow cytometry, measured here: RGS16 interaction, at 10 µM.
The target of test [18] is Regulator of G-protein signaling 19 (Homo sapiens) (UniProt P49795). The test is described as above. The settings on record: multiplexed bead flow cytometry, measured here: RGS19 interaction, at 10 µM.
For test [19], the target named is Regulator of G-protein signaling 7 (Homo sapiens) (UniProt P49802). The test is described as above. The settings on record: multiplexed bead flow cytometry, measured here: RGS7 interaction, at 10 µM.
For test [20], the target named is Regulator of G-protein signaling 8 (Homo sapiens) (UniProt P57771). Described as above. The settings on record: multiplexed bead flow cytometry, measured here: RGS8 interaction, at 10 µM.
The mark [21] stands for this setting: measured here: daughter cell gate.
The mark [22] stands for this setting: measured here: mother cell gate.
Setting [23] is: measured here: daughter cell gate response.
Setting [24] is: measured here: mother cell gate response.

Sequence of Regulator of G-protein signaling 16 (Homo sapiens) + Guanine nucleotide-binding protein G(o) subunit alpha (Homo sapiens) (O15492 whole entry, looked up): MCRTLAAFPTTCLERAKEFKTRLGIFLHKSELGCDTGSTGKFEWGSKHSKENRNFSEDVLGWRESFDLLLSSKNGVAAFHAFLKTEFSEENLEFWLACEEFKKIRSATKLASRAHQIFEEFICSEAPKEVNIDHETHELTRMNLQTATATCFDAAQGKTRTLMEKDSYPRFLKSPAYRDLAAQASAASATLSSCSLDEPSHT
Sequence of Regulator of G-protein signaling 16 (Homo sapiens) + Guanine nucleotide-binding protein G(o) subunit alpha (Homo sapiens) (P09471 whole entry, looked up): as the sequence (P09471 whole entry, looked up) above
Sequence of Guanine nucleotide-binding protein G(o) subunit alpha (Homo sapiens) + Regulator of G-protein signaling 19 (Homo sapiens) (P09471 whole entry, looked up): as above
Sequence of Guanine nucleotide-binding protein G(o) subunit alpha (Homo sapiens) + Regulator of G-protein signaling 19 (Homo sapiens) (P49795 whole entry, looked up): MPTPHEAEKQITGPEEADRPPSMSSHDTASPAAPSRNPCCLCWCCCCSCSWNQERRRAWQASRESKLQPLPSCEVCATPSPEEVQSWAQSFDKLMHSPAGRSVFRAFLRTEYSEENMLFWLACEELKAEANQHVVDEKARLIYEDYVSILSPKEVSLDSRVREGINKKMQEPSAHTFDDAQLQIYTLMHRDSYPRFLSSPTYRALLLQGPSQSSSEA

Take `COc1ccccc1CCNC(=O)CSc1nnc2ccc(-c3cccnc3)nn12`: the inhibition (usually the relative decrease from the control value, in per cent) in test [1] was -0.7% (inactive). Moreover, the binding response (% of control) in test [2] was 100% (inactive); in test [5], 101% (inactive). The values for the response (percent of control binding) in test [3] and in test [6] were 103% (inactive) and 107% (inactive), respectively. For the same compound, the response (% of control binding) in test [4] was 101% (inactive).
As to `CCOC(=O)C(Cc1cc(C(C)=O)ccc1OC(C)C)C(=O)OCC`, the percent of DMSO control GFP in [7] is 93% (inactive). The GFP response vs DMSO is 142% (active) in [8]; 85.3% (inactive) in test [10]; 101% (inactive) in test [12]; 101% in test [12] (setting [21]); 102% in test [12] (setting [22]); 99.5% (inactive) in test [14]. Moreover, the percent response of DMSO control in test [9] is 110% (inactive). The GFP response, % of DMSO was 89.1% (inactive) in test [11], 96.4% (inactive) in test [15], 98.3% in test [15] (setting [21]) and 96.8% in test [15] (setting [22]). Also, the GFP response relative to DMSO was 97.7% (inactive) in [13], 95% in [13] (setting [23]) and 99.5% in [13] (setting [24]). This compound showed a double positive events in test [16] of 58.5%. Besides, the vesicle binding response in test [16] was 151% (inactive).
Take `NC(=O)CSc1c[nH]c2ccccc12`: in test [17], the RGS16–Galpha-o binding response came out at 19.6%. Besides, the RGS19–Galpha-o binding response in test [18] was -48.5%. In test [19], this compound came in with an RGS7–Galpha-o binding response of 25.2%. The same compound came in with an RGS8–Galpha-o binding response in test [20] of 27.5%. Moreover, in test [1], the inhibition is -1.7% (inactive). Also, the binding response (% of control) in test [2] is 104% (inactive); in test [5], 106% (inactive). The response (percent of control binding) in test [3] is 102% (inactive); in [6], 103% (inactive). In addition, in test [4], the response (% of control binding) is 110% (inactive).
For `C[n+]1ccccc1/C=N/O`, the percent of DMSO control GFP in test [7] was 99.2% (inactive) and 98.9% (inactive). For the same compound, the GFP response vs DMSO in test [8] is 143% (active) and 101% (inactive); in [10], 90.2% (inactive) and 97% (inactive); in [12], 99% (inactive); in [12] (setting [21]), 99.5%; in test [12] (setting [22]) it was 99.6%; in test [14], 100% (inactive). For the same compound, the percent response of DMSO control in [9] is 101% (inactive) and 95.5% (inactive). In addition, the GFP response, % of DMSO in test [11] was 98.2% (inactive) and 98.3% (inactive); in test [15] it was 111% (inactive); in test [15] (setting [21]) it was 108%; in test [15] (setting [22]) it was 112%. For the same compound, the GFP response relative to DMSO in [13] is 98.7% (inactive); in [13] (setting [23]), 100%; in test [13] (setting [24]), 101%. In addition, in [16], the double positive events is 60.5% and 64%. Also, the vesicle binding response in test [16] is 142% (inactive) and 180% (inactive).
As for `CN1CCN2c3ccccc3Cc3ccccc3C2C1` (centres undefined), the percent of DMSO control GFP in test [7] is 90.2% (inactive). The GFP response vs DMSO in test [8] was 146% (active); in test [10], 94.6% (inactive); in [12], 99.3% (inactive); in test [12] (setting [21]), 98.4%; in test [12] (setting [22]) it was 100%; in test [14], 100% (inactive). Further, the percent response of DMSO control in test [9] is 118% (inactive). The GFP response, % of DMSO was 107% (inactive) in test [11], 99.1% (inactive) in [15], 94.8% in test [15] (setting [21]) and 101% in [15] (setting [22]). Also, the results for the GFP response relative to DMSO in test [13], in [13] (setting [23]) and in test [13] (setting [24]) were 95% (inactive), 97.2% and 97.2%, respectively. Further, the double positive events in test [16] turned out to be 61.8%. The vesicle binding response in test [16] is 183% (inactive).
Consider `O=c1[nH]cc(F)c(=O)[nH]1`, for which the percent of DMSO control GFP in test [7] was 90.9% (inactive). In addition, the GFP response vs DMSO is 119% (inactive) in test [8]; 77% (inactive) in [10]; 83.5% (inactive) in test [12]; 82.3% in test [12] (setting [21]); 85.4% in test [12] (setting [22]); 101% (inactive) in [14]. Also, the percent response of DMSO control in [9] was 127% (active). Further, the GFP response, % of DMSO was 104% (inactive) in [11], 88.5% (inactive) in [15], 87.3% in [15] (setting [21]) and 89.8% in [15] (setting [22]). Moreover, the results for the GFP response relative to DMSO in test [13], in test [13] (setting [23]) and in test [13] (setting [24]) were 90% (inactive), 88.8% and 93%, respectively. In test [16], this compound showed a double positive events of 52.4%. Moreover, the vesicle binding response in test [16] is 223% (inactive).
